{"source": "PubChem BioAssay AID1030", "about": "(National Center for Advancing Translational Sciences (NCATS), 2008)", "note": "About 16,000 (7.3%) of roughly 220,000 compounds were called active. Roughly 25% stayed inconclusive and do not appear here. The list comes from a sample in which actives are over-represented; it also holds similar structures and randomly drawn compounds. A call without a number means that no potency is given here. A number with no mark means an inactive call. Calls come from the whole dose curve; as a rule, active = well fitted inhibition curve with a large enough effect (not every such curve was filed as active); inconclusive = small, poorly fitted or top-dose-only effect, or another doubt; inactive = no such curve, though single readings can be large or run the other way. Potency is the fitted concentration of half-maximal effect.", "data": [{"target": "Aldehyde dehydrogenase 1A1 (Homo sapiens) (UniProt P00352)", "sequence (P00352 whole entry, looked up)": "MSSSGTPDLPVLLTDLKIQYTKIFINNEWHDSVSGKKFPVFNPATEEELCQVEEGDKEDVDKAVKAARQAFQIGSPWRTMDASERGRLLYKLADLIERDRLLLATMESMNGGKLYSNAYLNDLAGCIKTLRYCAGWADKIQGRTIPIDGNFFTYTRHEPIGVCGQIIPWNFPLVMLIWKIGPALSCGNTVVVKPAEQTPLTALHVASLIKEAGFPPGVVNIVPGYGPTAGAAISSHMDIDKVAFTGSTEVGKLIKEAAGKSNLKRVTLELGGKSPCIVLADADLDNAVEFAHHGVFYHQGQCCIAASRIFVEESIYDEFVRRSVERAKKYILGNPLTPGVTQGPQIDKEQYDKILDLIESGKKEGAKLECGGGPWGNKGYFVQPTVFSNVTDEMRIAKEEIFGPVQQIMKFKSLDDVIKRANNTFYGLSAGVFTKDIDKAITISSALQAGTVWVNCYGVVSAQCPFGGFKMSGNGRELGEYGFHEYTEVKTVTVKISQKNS", "experiment": "qHTS Assay for Inhibitors of Aldehyde Dehydrogenase 1 (ALDH1A1)", "settings": "Purified ALDH1A1, NADH fluorescence, propionaldehyde substrate; series mostly up to 75.3 µM", "values": [{"smiles": "O=C(COC(=O)c1cnccn1)Nc1cccc2ccccc12", "Potency": "inactive"}, {"smiles": "NC(CSC12CC3CC(CC(C3)C1)C2)C(=O)O", "note": "(configuration not stated)", "Potency": "12.6 µM (active)"}, {"smiles": "COc1ccc(-c2nc(SCC(=O)N3CCOCC3)n[nH]2)cc1", "Potency": "inactive"}, {"smiles": "N#Cc1ccc(C(c2nnnn2CCc2ccccc2)N2CCCCCC2)cc1", "note": "(configuration not stated)", "Potency": "inactive"}, {"smiles": "N#Cc1ccc(-c2nc3cc(C#N)c(C#N)cc3nc2-c2ccccc2)cc1C#N", "Potency": "inactive"}, {"smiles": "COc1cccc(NC(=O)Cc2ccc(C)cc2)c1", "Potency": "inactive"}, {"smiles": "CC(C)=C1SC(N2CCN(c3cccc(C)c3)CC2)=NC1=O", "Potency": "inactive"}, {"smiles": "Cc1ccc(-c2n[nH]c(=S)n2/N=C/c2cc3c(cc2[N+](=O)[O-])OCO3)cc1", "Potency": "inactive"}, {"smiles": "CCc1ccc(C2C(C#N)=C(N)Oc3n[nH]c(CC(=O)OC)c32)cc1", "note": "(configuration not stated)", "Potency": "inactive"}, {"smiles": "CCN(c1ccccc1)S(=O)(=O)c1ccc2[nH]c(=O)[nH]c2c1", "Potency": "inactive"}, {"smiles": "CCOc1ccc(CN2CCN(Cc3ccc(C)o3)CC2CCO)cc1", "note": "(configuration not stated)", "Potency": "inactive"}, {"smiles": "Cc1nc2sc(C(=O)c3ccccc3)c(N)c2c2c1CCCC2", "Potency": "3.98 µM (active)"}, {"smiles": "O=C(NNC(=O)C1CCN(c2ncccn2)CC1)c1ccccc1", "Potency": "inactive"}, {"smiles": "NC(N)=NCCCc1cn(CC(=O)N2CCNCC2)nn1", "Potency": "inactive"}, {"smiles": "Cc1nc2ccccn2c1C(=O)NN=C1CCN(C)CC1", "Potency": "20 µM (active)"}, {"smiles": "Oc1c(C=Nc2cccc3nsnc23)ccc2ccccc12", "Potency": "2.82 µM (active)"}, {"smiles": "COC(=O)Cc1ccc(NC(=S)NCc2ccco2)cc1", "Potency": "inactive"}, {"smiles": "COc1ccc(C(=O)Nc2ccc(F)cc2F)cc1", "Potency": "inactive"}, {"smiles": "CC(=O)Nc1ccccc1OC(C)C(=O)N1CCC(C)CC1", "note": "(configuration not stated)", "Potency": "inactive"}, {"smiles": "CC(=O)Nc1ccc(OCCC[n+]2cccc(C(=O)[O-])c2)cc1", "Potency": "inactive"}, {"smiles": "Cc1cccc(C(=O)Nc2ccc(CC(=O)O)cc2)c1", "Potency": "inactive"}, {"smiles": "O=C(NNC(=S)NCc1ccco1)C(c1ccccc1)c1ccccc1", "Potency": "inactive"}, {"smiles": "NC(=O)c1ccc(CN2CCC(Cc3ccccc3)CC2)cc1", "Potency": "inactive"}, {"smiles": "CCOc1ccc(C(=O)Nc2cccc(-c3ccc4nncn4n3)c2)cc1", "Potency": "inactive"}, {"smiles": "C=CCSC1=C(C#N)C(c2cc(Br)c(O)c(OC)c2)CC(=O)N1", "note": "(configuration not stated)", "Potency": "25.1 µM (active)"}, {"smiles": "COc1ccccc1OCCNC(=O)c1cc([N+](=O)[O-])cc([N+](=O)[O-])c1", "Potency": "inactive"}, {"smiles": "C=CCOC(=O)C1=C[C@@H](c2ccccc2)C[C@@H](OCc2ccc(CO)cc2)O1", "Potency": "10 µM (active)"}, {"smiles": "O=C(CSCc1ccc(Cl)cc1)N1CCCCC1", "Potency": "11.2 µM (active)"}, {"smiles": "CCc1c(-c2ccccc2)nc(N)c(C#N)c1-c1cccs1", "Potency": "inactive"}, {"smiles": "C/C=C(/C)C(=O)OC1Cc2c(ccc3ccc(=O)oc23)OC1(C)C", "note": "(configuration not stated)", "Potency": "inactive"}, {"smiles": "CCn1c2ccccc2c2cc(NC(=O)COC(=O)c3ccccc3Br)ccc21", "Potency": "inactive"}, {"smiles": "CC1(C)CC(CC(=O)O)C(=O)O1", "note": "(configuration not stated)", "Potency": "inactive"}, {"smiles": "CSCCC(NC(=O)c1cc([N+](=O)[O-])cc([N+](=O)[O-])c1)c1nc2ccccc2[nH]1", "note": "(configuration not stated)", "Potency": "inactive"}, {"smiles": "CCCSc1nsc(N)n1", "Potency": "20 µM (active)"}, {"smiles": "S=c1[nH]nc(COc2ccccc2)n1-c1ccccc1", "Potency": "inactive"}, {"smiles": "O=C(/C=C/c1ccco1)Nc1ccc(Oc2ccccc2)cc1", "Potency": "inactive"}, {"smiles": "CC1CCC(NC(=O)C2c3ccccc3C(=O)N2Cc2ccc3c(c2)OCO3)CC1", "note": "(configuration not stated)", "Potency": "inactive"}, {"smiles": "CN1/C(=C\\C(=O)c2cccnc2Cl)C(C)(C)c2ccccc21", "Potency": "inactive"}, {"smiles": "CC(=O)Cc1nsc(NC(=O)c2ccc(Cl)cc2Cl)n1", "Potency": "inactive"}, {"smiles": "O=[N+]([O-])c1cc([N+](=O)[O-])c2cccnc2c1O", "Potency": "25.1 µM (active)"}, {"smiles": "CC(C)(C)NCC(O)COc1cccc2[nH]c(=O)[nH]c12", "note": "(configuration not stated)", "Potency": "inactive"}, {"smiles": "COc1ccc(CS(=O)/C(Cl)=C(/Cl)C(=O)Nc2ccc(OC)nc2)cc1", "note": "(configuration not stated)", "Potency": "8.91 µM (active)"}, {"smiles": "CN(C(=O)CSc1nnc(-c2c[nH]c3ccccc23)o1)C1CCS(=O)(=O)C1", "note": "(configuration not stated)", "Potency": "inactive"}, {"smiles": "COC(=O)c1c(C(=O)OC)c2n(c1C)CCS2", "Potency": "inactive"}, {"smiles": "COC(=O)C1=C(C)OC(N)=C(C#N)C1c1cc(OC)ccc1OC", "note": "(configuration not stated)", "Potency": "inactive"}, {"smiles": "Cc1ccn(CC(=O)N2N=C(C(F)F)CC2(O)C(F)F)n1", "note": "(configuration not stated)", "Potency": "inactive"}, {"smiles": "O=C(Cn1c2[n+](c3ccc(C(F)(F)F)cc31)CCCCC2)Nc1c(F)cccc1F", "Potency": "inactive"}, {"smiles": "S=C(NCc1ccc2c(c1)OCO2)NCc1ccco1", "Potency": "20 µM (active)"}, {"smiles": "Cc1ccc(/C=N/NC(=O)Cn2ccc(C(F)(F)F)n2)o1", "Potency": "inactive"}, {"smiles": "O=C(COc1ccc(Cl)cc1[N+](=O)[O-])N1CCCCC1", "Potency": "inactive"}, {"smiles": "CCCCCOC(=O)C1=C(C)Nc2nnnn2C1c1ccc(OC)c(OC)c1OC", "note": "(configuration not stated)", "Potency": "inactive"}, {"smiles": "Cn1c(=O)n(CCc2ccccc2)c(=O)c2c1nc1n2CCCN1c1ccccc1", "Potency": "8.91 µM (active)"}, {"smiles": "O=C(Nc1ncc2c(n1)CC(c1ccco1)CC2=O)c1ccc(Cl)cc1", "note": "(configuration not stated)", "Potency": "10 µM (active)"}, {"smiles": "COC(=O)C1(C(C)=O)CC2=CC[C@H]3C(=O)N(c4ccccc4)C(=O)[C@H]3[C@@H]2Cc2ccccc2[C@@H]1C[N+](=O)[O-]", "note": "(some centres not stated)", "Potency": "inactive"}, {"smiles": "COc1cccc(CC(=O)N2CCc3nc(COc4ccccc4)c4c(c3C2)CO[C@@H](C)C4)c1", "activity, negative = inhibition": "6.69% [at 13.5 µM]"}, {"smiles": "COc1ccc(OC)c(-n2nnnc2SCC(=O)Nc2cc(C)ccc2OC)c1", "Potency": "inactive"}, {"smiles": "COc1ccc2c(c1)CCc1c(C(=O)N3CCCC3)noc1-2", "Potency": "10 µM (active)"}, {"smiles": "CN(c1ccccc1)S(=O)(=O)c1ccc(Cl)c(C(=O)OCC(=O)N2CCOCC2)c1", "Potency": "inactive"}, {"smiles": "Cc1cn(C)c(=O)n(C)c1=O", "Potency": "inactive"}, {"smiles": "CCCCN(CC(=O)NC(C)(C)C)C(=O)C(=O)Nc1ccc2c(c1)OCCO2", "Potency": "inactive"}, {"smiles": "CCOc1ccc(-c2nnn(CC(=O)N3CCN(c4ccc(OC)cc4)CC3)n2)cc1OCC", "Potency": "inactive"}, {"smiles": "Cc1cc(C)n(CC(=O)Nc2ccc([N+](=O)[O-])cc2)n1", "Potency": "inactive"}, {"smiles": "C=C(C)Cn1c(N2CCN(CC)CC2)nc2c1c(=O)[nH]c(=O)n2C", "Potency": "inactive"}, {"smiles": "CCOC(=O)Cn1c(N)c(C(=O)OC)sc1=S", "Potency": "inactive"}, {"smiles": "CCCc1nc2sc3c(c2c(=O)n1NC(=O)CCCl)CCCC3", "Potency": "14.1 µM (active)"}, {"smiles": "CCN(CC(=O)NCc1cccs1)S(=O)(=O)c1ccc(NC(C)=O)cc1", "Potency": "inactive"}, {"smiles": "O=C(NC1CCC(O)CC1)c1ccc(S(=O)(=O)NCc2ccco2)cc1", "note": "(configuration not stated)", "Potency": "inactive"}]}]}
